# Data as given in the supplement of paper PMC3334620.
# The full ranking holds about 33,000 sequences; the median of “E-score (-0.5 to 0.5)” is about -0.016, and the highest 2% start at about 0.32. What follows is part of a selection rich in the highest values, with near analogues and random picks from the rest.
# Biological target: T1, Stp1 (UniProt B3LFK1)
# T1 sequence: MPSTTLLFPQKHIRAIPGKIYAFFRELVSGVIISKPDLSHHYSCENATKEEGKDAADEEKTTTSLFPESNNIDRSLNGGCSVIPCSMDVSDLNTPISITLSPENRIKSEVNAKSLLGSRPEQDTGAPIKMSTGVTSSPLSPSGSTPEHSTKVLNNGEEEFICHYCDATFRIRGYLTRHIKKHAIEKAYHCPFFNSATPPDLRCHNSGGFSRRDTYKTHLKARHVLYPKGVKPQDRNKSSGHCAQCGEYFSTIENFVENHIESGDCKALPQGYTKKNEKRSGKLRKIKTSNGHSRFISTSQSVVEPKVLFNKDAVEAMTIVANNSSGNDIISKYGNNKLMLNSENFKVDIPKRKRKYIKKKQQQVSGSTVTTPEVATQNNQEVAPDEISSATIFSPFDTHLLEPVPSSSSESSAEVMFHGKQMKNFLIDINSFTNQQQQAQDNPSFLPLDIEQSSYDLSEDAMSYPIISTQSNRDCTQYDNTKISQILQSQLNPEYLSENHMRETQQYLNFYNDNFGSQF
# Test: PBM E-score (8-mer binding enrichment) (E-score (-0.5 to 0.5)); higher = stronger / more preferred TF binding
# Conditions: protein concentration: 200 nM; construct: GST-full length
# Method in brief: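 Each ungapped eight-base word and its reverse complement, pooled, received an E-score from the Universal PBM Analysis Suite. Underlying scans, normalised with masliner, recorded fluorescent anti-GST bound to GST-tagged yeast transcription factors. These were applied at about 100-200 nM to universal all-10-mer Agilent arrays double-stranded by primer extension.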
row,Sequence,PBM E-score
1,ACGCCGCC,0.355
2,AATGTCAC,0.136
3,AAGACGCT,-0.13
4,ACGCGGCA,0.479
5,GACTATCC,-0.178
6,ACCGCACA,-0.0115
7,GCCTGGTA,-0.227
8,ATGCCGGA,0.0395
9,ATGCGCCG,0.413
10,CCCCTTAA,-0.172
11,CGCCATAC,0.194
12,TCGAGGCA,0.195
13,GCCGCCCC,0.378
14,GGACTGCA,-0.229
15,ATTGATTG,0.178
16,CAAGTGAA,0.00842
17,GGGCACAC,-0.098
18,AGGGCAAA,0.0608
19,GCGCCGCC,0.454
20,AGCGGGGG,-0.287
21,TACGGCAA,0.449
22,AGCCGCTG,0.0781

row,Sequence,PBM E-score
1,TATTAGCA,0.0213
2,GGGCGCAC,-0.0463
3,CCCGGCGC,0.121
4,CGCGCCCC,0.209
5,CTGCGCTA,-0.221
6,CACCTATG,-0.108
7,CAAATGCC,0.227
8,GGGGACGA,-0.249
9,TCTACCAA,-0.0725
10,CAGGCGCG,0.113
11,CCACGTGC,0.215
12,CCGCCGGC,0.165
13,AATAAATA,0.35
14,CGGGAGAA,-0.111
15,GGACAATA,0.0607
16,AACGGGGA,-0.0385
17,ACCGTGCG,0.371
18,ACCTACAT,-0.177
19,CACCATAC,-0.0768
20,AAGGCGTC,0.296
21,ATGATGCG,0.148
22,ACTCTCCC,-0.159

row,Sequence,PBM E-score
1,CAAAAGGC,0.359
2,CGGCGCAG,0.428
3,CCCTATTC,-0.0984
4,CTGCCGCC,0.226
5,AGAACGGA,0.102
6,GGCCCCCA,-0.406
7,AACGGCAG,0.384
8,CCGCGGTC,-0.0134
9,TCCGTAGA,0.0858
10,ATGCGCCA,0.0976
11,ACTACGGG,-0.222
12,CGGCACTC,0.365
13,ACCTCCCG,-0.269
14,CAACACGA,0.0474
15,ACGCCGGA,0.00769
16,AAACGCCT,0.141
17,CCGGCAAA,0.116
18,AGTATATA,0.363
19,CATGGTCA,0.103
20,CCAATAGG,0.0256
21,CGCGTCCG,-0.0671
22,ACCCGTTC,0.0622

row,Sequence,PBM E-score
1,AGCGGCCG,0.285
2,CCTACGGA,-0.13
3,CGCCGTAA,0.418
4,GGGCAATA,0.0993
5,CGATGCCC,0.0311
6,CCGGCACC,0.254
7,AAACATTT,0.0291
8,CCCATGCC,-0.0109
9,TCCCGTAA,-0.0808
10,TGACCGCA,0.025
11,ACGGAATA,0.0278
12,ACCCTAGA,-0.227
13,GCCGCGGA,0.343
14,GCGCGAGA,0.107
15,CCTTTTTC,0.104
16,AGACACAA,0.154
17,AACTGCGG,0.173
18,GCAACTAA,0.263
19,GAAGGCAA,0.218
20,ACAGATAG,-0.0308
21,ACCGACGA,-0.0695
22,TCGGCAGA,-0.0589

row,Sequence,PBM E-score
1,CACGATAC,-0.0326
2,GCGTCTAC,-0.155
3,ACGGGGAT,-0.0326
4,AGCCGTAC,0.432
5,GCCGTAAC,0.33
6,CCGCATTC,0.105
7,CGCGGCCC,0.349
8,TGCACAAA,0.0921
9,GGACTCTA,-0.344
10,GCTACACC,-0.0559
11,TCACGGCA,0.401
12,CAGCGCCG,0.446
13,ACGCCGCT,0.423
14,AATCGCCT,0.302
15,AGGGCATG,0.0868
16,GCCGTTTA,0.443
17,AAAGGACC,0.0732
18,AAAGGAGG,-0.258
19,ACACGGGC,0.0838
20,CCATGCCA,0.148
21,CCGGCAGA,-0.0739
22,AGACTCAG,-0.133
